Screening results: PubChem BioAssay, National Center for Advancing Translational Sciences (NCATS)
The entries come from a sample that favours hits as a whole.
ClpP mod: qHTS Assay for Activators of ClpP; hit rate 1.9% among 340,000; ATP-dependent Clp protease proteolytic subunit (Bacillus subtilis (strain 168)), P80244; purified B. subtilis ClpP, FRET peptide cleavage, 20 min; AID 651965, 2013; Potency, µM (highest dose often 57.5 µM); active = well fitted falling curve with a large enough effect; inconclusive = small, poorly fitted or top-dose-only effect; inactive = no such curve, though single readings can be large or run the other way; note: the source files actives as falling curves though it sought activators and does not explain the sign; nearly all actives have a fitted effect of over 65% in size
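ClpP 10 microg/mL final, pH 8 Tris/KCl buffer with BSA, glycerol, Tween-20; compound pinned in; FRET-FV substrate; RT 20 min; Ex320/Em430; ΔFRET vs ADEP 5.8 microM, DMSO, no enzyme.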
p53 reactivator: mutant p53 re-activation in reporter cells. Potency, µM (top dose mostly 92.2 µM), most hits filed as activators. H1299 p53-A138V BP100-luciferase reporter, luminescence, 24 h. hit rate 0.063% among 320,000; active = well fitted activation curve with a large enough effect; inconclusive = small, poorly fitted or top-dose-only effect; inactive = no such curve, though single readings can be large or run the other way; note: nearly all actives have a fitted effect of over 45% in size
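H1299 (p53-null), stable ts p53-A138V + BP100-Luc; 1000 cells/well, Opti-MEM/10% FBS; cpd 4 pt, 1:5; 24 h, 37 deg C, 5% CO2; detection reagent 10 min RT; luminescence.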
MLL CXXC-DNA inh: inhibitors of human MLL CXXC domain-DNA interaction; Q03164; MLL-CXXC / FITC-HOXA9 DNA fluorescence polarization; Potency, µM (highest dose often 115 µM), usual class: inhibitors; hit rate 0.037% among 290,000; AID 2662; active = well fitted inhibition curve with a large enough effect in the polarisation, with a control signal flat, not every such curve was filed as active; inconclusive = small, poorly fitted or top-dose-only effect, or effect the other way, or a change in a side signal; inactive = no such curve, though single readings can be large or run the other way; the % refers to the polarisation
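Steps: dispense CXXC domain solution (7 uM) → pin compounds or unlabeled HOX-A9 DNA control → 5 min ambient → add FLSN-HOX-A9 solution (50 nM) → spin → 30 min ambient → fluorescence polarization. Tris pH 7.5/NaCl/DTT/BSA buffer.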
Menin MLL FP FL: displaces fluorescein MLL peptide from human menin; FP activity change, % at 61.4 µM; AID 1766; Fluorescence polarization, fluorescein-MLL peptide displacement from menin; 290,000 tested, under 10 active; active = well fitted curve in the direction sought with a large enough effect in the polarisation, not every such curve was filed as active; inconclusive = small, poorly fitted or top-dose-only effect, or effect the other way, or a change in a side signal; inactive = no such curve, though single readings can be large or run the other way; the % refers to the polarisation
Menin-MLL TR inh: displaces Texas Red mutant MLL peptide from human menin; Potency, µM (series often up to 61.6 µM), usual class: inhibitors; Menin + Texas Red MLL mutant peptide, fluorescence polarization; hit rate 0.23% among 270,000; active = well fitted inhibition curve with a large enough effect in the polarisation, with a control signal flat, not every such curve was filed as active; inconclusive = small, poorly fitted or top-dose-only effect, or effect the other way, or a change in a side signal; inactive = no such curve, though single readings can be large or run the other way; the % refers to the polarisation
Numbers stand for hits; i = inactive; ? = inconclusive; nt = no result given; [ ] = dose if it differs, or a comment.

SMILES	ClpP mod	p53 reactivator	MLL CXXC-DNA inh	Menin MLL FP FL	Menin-MLL TR inh
CN(C)c1ccc(N=Nc2ccc(/C=C/c3ccnc4ccccc34)cc2)cc1	i	nt	nt	nt	nt
Cc1cccn2c(/C=N/OCc3cccc(F)c3)c(-c3ccc(Cl)cc3)nc12	22µM	i	i	i	nt
O=C1C[C@H]2C=CCc3cccc(c32)CN1Cc1cccc(F)c1	i	nt	nt	nt	nt
O=C(c1ccc(Cl)cc1)c1cnc(-c2ccccc2)s1	20µM	i	i	i	nt
Cc1ccc(S(=O)(=O)NNC(=O)c2ccc(C(=O)N(c3ccccc3)c3ccccc3)cc2)cc1	i	nt	nt	nt	nt
Cn1c(=O)c2nc(Cl)c(-c3ccccc3)nc2n(C)c1=O	25µM	i	i	i	i
COc1ccc(-c2nnc(Nc3nc4c(OC)cccc4s3)o2)cc1	40µM	?	i	i	i
O=C(OCC(=O)N1CCCC1)c1ccc(Cl)c([N+](=O)[O-])c1	nt	i	i	nt	nt
COc1ccc(C2CC(c3ccccc3)Oc3cc(C)c(Cl)c(C)c32)cc1 (stereo not given)	nt	nt	nt	i	i
CCCCN(CC)CCNC(=O)c1cc2c(-c3ccc(Cl)cc3)nn(C)c2s1	i	i	i	i	18µM
CCCCNC(=O)c1cc2c(=O)n3cccc(C)c3nc2n(CCN2CCOCC2)c1=N	13µM	i	i	i	i
O=C(O)CCc1nn2c3ccccc3n(CCN3CCCCC3)c2nc1=O	28.2µM	i	i	i	i
CCN(Cc1ccccc1)C(=O)c1c[nH]c2ccc(S(=O)(=O)N(C)CCC#N)cc2c1=O	31.6µM	i	i	i	i
COc1ccc2oc(C(=O)OCC(=O)NC3CCCCC3)c(C)c2c1	16µM	i	nt	nt	nt
O=C(Nc1ccc2ccccc2c1)c1cn(-c2ccccc2)nc1-c1cccs1	31.6µM	i	i	nt	nt
CNC(=S)NNC(=O)Cc1ccc(OC)cc1	28µM	i	i	i	nt
COc1ccc(N(CC(=O)NCCc2ccc(C)cc2)S(=O)(=O)c2c(C)nn(C)c2C)cc1	i	nt	nt	nt	nt
O=C(O)c1ccc2c(c1)C(=O)N(NC(=O)c1ccccc1)C2=O	i	i	i	?	i
Cc1cccc(C)c1Nc1nnc(SCc2nc3ccccc3s2)s1	14µM	?	i	i	?
COc1cc(C2Nc3ccccc3C(=O)N2Cc2ccco2)ccc1O (stereo not given)	i	nt	nt	nt	nt
O=C(CCC1N=C2c3ccccc3N=C(SCc3cccc(Cl)c3)N2C1=O)NCc1ccco1 (stereo not given)	35µM	i	i	i	?
CS(=O)(=O)N1CCN(C(=O)c2cc(-c3ccccc3)nc3ccccc23)CC1	i	i	i	i	i
CC(C)(C)c1cc(NCCCn2ccnc2)n2ncc(-c3ccc(Cl)cc3)c2n1	14µM	i	?	i	?
CSc1nc2nc(C)cc(-c3ccccc3)n2n1	?	i	i	i	i
O=C(O)c1ccccc1NCc1ccsc1	nt	i	i	i	i
SMILES	ClpP mod	p53 reactivator	MLL CXXC-DNA inh	Menin MLL FP FL	Menin-MLL TR inh
Cc1ccc(-c2cc(C(=O)NCc3ccco3)c3ccccc3n2)s1	32µM	i	i	i	?
COCCNc1c2c(c(C#N)c3nc4ccccc4n13)CCCC2	i	i	i	i	i
CC(c1nc2ccccc2[nH]1)n1c(=O)c(-c2cccnc2)nc2ccccc21 (stereo not given)	i	nt	nt	nt	nt
COc1ccc(-c2nnc3sc(-c4ccco4)nn23)cc1OC	i	i	i	i	i
COC(=O)CSc1ccc(C#N)c(SCC(=O)OC)c1	14µM	i	i	i	i
Cc1ccc(-c2nc3cc(Cl)ccc3o2)cc1NC(=O)COc1ccccc1C	i	nt	nt	nt	nt
CC(=O)c1ccc(N2C(=O)N(Cc3cccc(C(F)(F)F)c3)c3ccccc3S2(=O)=O)cc1	i	nt	nt	nt	nt
CCOCCCNc1ncnc2c1[nH]c1ccccc12	15.8µM	i	i	i	i
Cc1ccc2nc(-c3ccc(C)c(NC(=O)CSc4ccc(Cl)cc4)c3)oc2c1	i	nt	nt	nt	nt
COc1cccc(CNC(=O)c2cc(-c3cccs3)nc3ccccc23)c1	i	nt	nt	nt	nt
O=c1c2ccccc2nc(SCc2nnc(-c3ccccc3Br)o2)n1-c1ccccc1	i	i	i	i	i
Cc1ccc2[nH]c3nc(SCCN4CCOCC4)nnc3c2c1	i	i	i	i	i
COc1ccccc1N1CCN(C(=O)C2CCN(S(=O)(=O)c3cn(C)cn3)CC2)CC1	i	nt	nt	nt	nt
CSCCC(NC(=O)c1cccc([N+](=O)[O-])c1)C(=O)O (stereo not given)	25µM	i	i	i	i
S=c1nc(-c2ccccc2)c(-c2ccccc2)n[nH]1	i	i	i	i	i
CC(C)Cn1c(N)c(C(=O)COC(=O)c2cc(C3CC3)nc3ccccc23)c(=O)n(C)c1=O	25µM	i	i	i	i
O=C(NN=C1CCC(c2ccccc2)CC1)c1ccccc1-n1cccc1 (stereo not given)	32µM	i	i	i	i
Cc1ccc(-n2c(=O)c3sccc3n(Cc3cc(=O)n4ccccc4n3)c2=O)cc1F	nt	?	i	i	i
CCCOc1ccc(-c2nnc(-c3ccncc3)o2)cc1	?	i	i	i	i
COc1ccccc1-n1c(N)c(C(=O)NCC2CCCO2)c2nc3ccccc3nc21 (stereo not given)	25.1µM	i	i	i	i
COc1ccc(-c2ccc(-c3noc(-c4ccccc4)n3)c(OC)n2)cc1	i	i	i	i	i
CC(C)C(=O)Nc1cccc(-c2nc3ccccc3o2)c1	?	i	i	i	i
CC1(C)CC(=O)c2c(-c3cccs3)n[nH]c2C1	25µM	i	i	i	i
C=CCNC(=O)c1ccc([N+](=O)[O-])c(Cl)c1	nt	i	i	i	i
CC(C)CCC[C@@H](C)[C@H]1CC[C@H]2[C@@H]3CC=C4CC(O)CC[C@]4(C)[C@H]3CC[C@]12C (stereo not given in full)	nt	nt	nt	i	i
SMILES	ClpP mod	p53 reactivator	MLL CXXC-DNA inh	Menin MLL FP FL	Menin-MLL TR inh
Cc1nc(Cl)sc1C(=O)Nc1ccc(Cl)cc1	28µM	i	i	i	i
O=C(C1CCC1)N1CCN(Cc2ccccc2)CC1	i	i	i	i	i
COc1ccc(CNC(=O)COC(=O)c2cc(-c3ccc(Cl)s3)nc3ccccc23)cc1	25.1µM	i	i	?	?
Cc1ccc(N2C(=O)N(CC(=O)Nc3ccccc3C(F)(F)F)C(=O)C2C)cc1 (stereo not given)	15.8µM	i	nt	nt	nt
O=C(N/N=C1/C[C@@H](O)[C@@H](O)[C@@H]2[C@@H]3C(=O)N(c4cccc(Oc5ccccc5)c4)C(=O)[C@H]3CC[C@@H]12)OCc1ccccc1	nt	nt	nt	i[11.7 µM]	i[11.7 µM]
CCCCS(=O)(=O)Nc1ccc2cn[nH]c2c1	nt	i	i	i	i
CCN1CCN(C(=O)c2ccc(Cn3c(=O)[nH]c4cc(OC)c(OC)cc4c3=O)cc2)CC1	16µM	i	i	i	i
O=C(O)c1ccccc1NCc1ccncc1	14µM	i	i	i	i
COc1ccc(Cl)cc1NC(=O)CSc1nc2ccccc2nc1N1CCCCC1	i	nt	nt	nt	nt
Fc1cccc(CSc2nc(NCCc3ccccc3)c3ccccc3n2)c1	i	nt	nt	nt	nt
Cc1[nH]c2ccccc2c1C(=O)CN1C(=O)C(=O)N(Cc2ccco2)C1=O	28µM	i	i	i	i
